This passage reports outcome and AC50 results from PubChem BioAssay (EPA / NIEHS).

A short description of assay [1]: ATG_CRE_CIS: Attagene CIS-FACTORIAL HepG2 Assay for human cAMP Responsive Element (CRE) binding protein 3 (AID 2282926). Particulars: HepG2 CRE cis-reporter, Attagene multiplexed mRNA; actives raise or lower the signal. In short, it runs like this:
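Assay format: transient reporter transfection of HepG2, 24 h treatment, total RNA isolation with DNase I step. Reporter abundance read by fluorescence after PCR and capillary separation; DMSO-normalised gain or loss fitting.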

Assay [2] concerns the target CCAAT/enhancer-binding protein beta (Homo sapiens) (UniProt P17676). In words: ATG_C_EBP_CIS: Attagene CIS-FACTORIAL HepG2 Assay for human CCAAT/Enhancer Binding Protein (C/EBP) beta (AID 2282927). Particulars: HepG2 Attagene cis-factorial transcription factor reporter; actives raise or lower the signal. In short, it runs like this: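 HepG2, transient MRTU transfection, 24 h treatment. RT-PCR plus CE fluorescence; DMSO negative control, bidirectional fit.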

Assay [3] in a line: ATG_CMV_CIS: Attagene CIS-FACTORIAL HepG2 Assay for human CMV (Internal Marker) (AID 2282928).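 Also: endpoint acts as a background internal control marker rather than a target.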 Particulars: HepG2 CMV promoter reporter, transcription factor profiling; actives raise or lower the signal. Put shortly:
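24 h chemical treatment, HepG2 with transient multi-reporter transfection; RNA → oligo(dT) RT → PCR → 6-FAM extension → HpaI digest → CE fluorescence. Bidirectional fit, DMSO negative control.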

Assay [4] is described as follows: ATG_DR4_LXR_CIS: Attagene CIS-FACTORIAL HepG2 Assay for human Liver X Receptor (LXR), DR4 submotif (AID 2282929). Particulars: HepG2 Attagene DR4 cis-reporter, mRNA transcription; actives raise or lower the signal. Put shortly: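 HepG2 cells transiently transfected with cis-promoter-driven multiplexed reporter units (DR4 element) were dosed for 24 h. Reporter mRNA was quantified by RT-PCR, fluorescent primer extension, HpaI digestion and capillary electrophoresis; bidirectional fitting versus DMSO baseline.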

Assay [5] concerns the target Aryl hydrocarbon receptor (Homo sapiens) (UniProt P35869). In words: ATG_Ahr_CIS: Attagene CIS-FACTORIAL HepG2 Assay for human Aryl Hydrocarbon Receptor (Ahr) (AID 2282930). Particulars: HepG2 AhR cis-factorial reporter transcription; actives raise or lower the signal. In short, it runs like this: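 Endogenous factor activity is tracked through cis-promoter reporter units transfected into HepG2 cells. Transcript levels at 24 h are read by fluorescent RT-PCR and capillary electrophoresis, with activity in either direction scored relative to DMSO.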

Assay [6] in a line: ATG_AP_1_CIS: Attagene CIS-FACTORIAL HepG2 Assay for human Activator Protein 1 (AP-1) (AID 2282931). Particulars: HepG2 Attagene cis-factorial AP-1 reporter mRNA; actives raise or lower the signal. In short, it runs like this:
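HepG2 cells transiently transfected with cis-element-driven multiplex reporter units; 24 h compound exposure. Reporter mRNA quantified by RT-PCR, FAM-labelled fragments resolved by capillary electrophoresis; bidirectional fit versus DMSO baseline.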

Assay [7] can be described thus: ATG_AP_2_CIS: Attagene CIS-FACTORIAL HepG2 Assay for human Activator Protein 2 (AP-2) (AID 2282932). Particulars: HepG2 AP-2 cis-reporter, Attagene transcription factor profiling; actives raise or lower the signal. Put shortly: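 Liver-derived HepG2 line, cis-reporter system measuring endogenous factors; 24 h dosing; reporter mRNA detected by fluorescent RT-PCR and capillary electrophoresis.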

Assay [8] in a line: ATG_BRE_CIS: Attagene CIS-FACTORIAL HepG2 Assay for human Bone Morphogenetic Protein (BMP) Response Element (BRE) (AID 2282933). Particulars: HepG2 BMP response element reporter, Attagene transcription factor profiling; actives raise or lower the signal. In short, it runs like this: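 Transient MRTU transfection of human HepG2 liver cells; 24 h compound treatment; total RNA isolated, reverse-transcribed, PCR-amplified, 6-FAM labelled, HpaI-cut, capillary electrophoresis. DMSO = negative control/baseline, bidirectional fit.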

Assay [9] deals with Transcription factor E2F1 (Homo sapiens) (UniProt Q01094). In words: ATG_E2F_CIS: Attagene CIS-FACTORIAL HepG2 Assay for human E2F Transcription Factor 1 (AID 2282935). Particulars: HepG2 Attagene cis-reporter, E2F reporter RNA transcripts; actives raise or lower the signal. In short, it runs like this:
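Liver-derived HepG2 cells expressing transfected promoter-driven reporter units received test chemical for 24 hours. Signal gains or losses were fitted bidirectionally against DMSO.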

The target in assay [10] is Retinoic acid receptor alpha (Homo sapiens) (UniProt P10276). In words: ATG_DR5_RAR_CIS: Attagene CIS-FACTORIAL HepG2 Assay for human Retinoic Acid Receptor Alpha (RARE), DR5 submotif (AID 2282934).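 As to AC50: reporter responds to endogenous RAR alpha beta and gamma in HepG2 not RARA alone.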 Particulars: HepG2 Attagene cis-factorial RARE DR5 reporter, mRNA; actives raise or lower the signal. In short, it runs like this:
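After 24 h of chemical exposure, transiently transfected HepG2 cells were lysed for total RNA; the DR5-regulated reporter transcript was quantified via RT-PCR and capillary electrophoresis, with activity fitted bidirectionally against DMSO.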

Molecules are shown by their SMILES. Activity calls are given as the source filed them. The calls were made as follows: active = hit-call score of the fitted dose curve at least 0.9, where 1 is the maximum; inactive = score below 0.9.

A word on the AC50: it is the concentration giving half of the maximal activity seen.

Chain of Transcription factor E2F1 (Homo sapiens) (Q01094 whole entry, looked up): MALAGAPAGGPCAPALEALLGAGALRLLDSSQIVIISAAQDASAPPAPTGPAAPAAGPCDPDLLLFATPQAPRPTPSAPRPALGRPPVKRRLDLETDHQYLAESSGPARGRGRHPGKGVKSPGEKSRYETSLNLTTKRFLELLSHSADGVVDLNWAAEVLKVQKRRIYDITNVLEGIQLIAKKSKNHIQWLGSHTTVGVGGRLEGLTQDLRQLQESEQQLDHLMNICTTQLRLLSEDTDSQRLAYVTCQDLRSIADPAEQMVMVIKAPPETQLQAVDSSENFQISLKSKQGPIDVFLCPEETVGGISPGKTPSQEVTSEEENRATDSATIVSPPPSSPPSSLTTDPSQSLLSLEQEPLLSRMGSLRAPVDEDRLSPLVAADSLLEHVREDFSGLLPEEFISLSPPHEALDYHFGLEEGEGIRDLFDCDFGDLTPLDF
Chain of Retinoic acid receptor alpha (Homo sapiens) (P10276 whole entry, looked up): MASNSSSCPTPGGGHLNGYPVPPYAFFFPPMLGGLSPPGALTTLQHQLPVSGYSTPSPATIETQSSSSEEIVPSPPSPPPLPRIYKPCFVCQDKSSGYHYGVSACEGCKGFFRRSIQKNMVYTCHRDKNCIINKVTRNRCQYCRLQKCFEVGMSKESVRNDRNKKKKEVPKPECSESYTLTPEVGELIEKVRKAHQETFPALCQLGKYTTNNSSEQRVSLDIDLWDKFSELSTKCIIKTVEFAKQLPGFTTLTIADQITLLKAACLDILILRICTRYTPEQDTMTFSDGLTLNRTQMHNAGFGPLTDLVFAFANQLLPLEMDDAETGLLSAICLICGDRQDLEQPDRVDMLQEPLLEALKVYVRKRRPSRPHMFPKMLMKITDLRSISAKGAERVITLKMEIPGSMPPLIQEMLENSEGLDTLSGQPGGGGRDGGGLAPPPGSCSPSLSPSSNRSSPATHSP
Chain of CCAAT/enhancer-binding protein beta (Homo sapiens) (P17676 whole entry, looked up): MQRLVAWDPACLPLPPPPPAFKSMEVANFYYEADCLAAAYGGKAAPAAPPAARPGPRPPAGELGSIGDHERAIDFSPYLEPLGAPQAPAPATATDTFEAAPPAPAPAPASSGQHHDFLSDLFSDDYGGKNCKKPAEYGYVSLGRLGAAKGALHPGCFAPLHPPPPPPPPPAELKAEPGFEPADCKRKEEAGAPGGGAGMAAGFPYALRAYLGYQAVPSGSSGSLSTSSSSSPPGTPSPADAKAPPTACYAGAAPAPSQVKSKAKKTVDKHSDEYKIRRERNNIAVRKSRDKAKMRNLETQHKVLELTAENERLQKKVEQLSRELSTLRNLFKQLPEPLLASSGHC
Chain of Aryl hydrocarbon receptor (Homo sapiens) (P35869 whole entry, looked up): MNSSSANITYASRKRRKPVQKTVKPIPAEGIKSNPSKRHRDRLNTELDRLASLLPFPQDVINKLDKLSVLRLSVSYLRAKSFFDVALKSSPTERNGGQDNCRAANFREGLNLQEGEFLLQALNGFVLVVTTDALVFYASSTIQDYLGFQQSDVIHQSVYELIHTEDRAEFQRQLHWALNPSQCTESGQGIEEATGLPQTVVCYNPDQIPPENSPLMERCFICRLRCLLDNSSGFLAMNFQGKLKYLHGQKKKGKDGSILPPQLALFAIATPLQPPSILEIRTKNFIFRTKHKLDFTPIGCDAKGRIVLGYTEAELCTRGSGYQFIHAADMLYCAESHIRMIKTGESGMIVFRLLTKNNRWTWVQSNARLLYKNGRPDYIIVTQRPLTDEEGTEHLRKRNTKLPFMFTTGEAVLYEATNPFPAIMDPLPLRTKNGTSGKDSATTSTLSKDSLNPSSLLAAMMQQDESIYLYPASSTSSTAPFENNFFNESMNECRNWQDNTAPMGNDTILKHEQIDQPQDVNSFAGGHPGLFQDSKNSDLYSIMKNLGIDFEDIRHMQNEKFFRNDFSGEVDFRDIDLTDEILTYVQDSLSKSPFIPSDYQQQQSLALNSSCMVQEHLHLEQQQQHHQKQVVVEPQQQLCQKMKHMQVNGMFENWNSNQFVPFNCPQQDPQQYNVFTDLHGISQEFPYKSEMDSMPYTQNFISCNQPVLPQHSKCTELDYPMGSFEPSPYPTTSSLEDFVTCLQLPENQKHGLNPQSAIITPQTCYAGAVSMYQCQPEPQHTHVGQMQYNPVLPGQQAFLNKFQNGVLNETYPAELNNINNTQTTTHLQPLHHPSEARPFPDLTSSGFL

On to `CCN(C(=O)c1cc(C)cc(OC[C@H](C)Nc2ccncc2)c1)C(C)C`, for which the compound was classed as inactive in assay [1], in [2], in assay [3], in assay [5], in [6] and in assay [7]. The result in assay [8] and in assay [9] was inactive. For the same compound, the AC50 in assay [4] is 67.5 µM (active).

Turning to `C=CCCCCCCCCC(=O)O`, the compound was called inactive in [1], in assay [2], in [3], in assay [4], in assay [5] and in assay [6]. Besides, the compound was classed as inactive in [7], in [8] and in assay [9].

Regarding `Cc1c(-c2cccnc2)c2ccccc2n1CCCCC(=O)O`, the call in [1], in assay [2], in [3], in assay [4], in assay [5] and in assay [6] was inactive. For the same compound, the outcome in assay [8], in [10] and in assay [9] was inactive.

Consider `O=C(O)c1cccc(N(Cc2cccnc2)c2ccc(OC(F)F)c(OC(F)F)c2)c1`, for which the outcome in assay [1], in [2], in assay [3], in assay [4], in assay [5] and in assay [6] was inactive. Moreover, the call in assay [7], in assay [8] and in assay [9] was inactive.

As for `O=C(O)c1cccc(Oc2ccccc2)c1`, the compound was classed as inactive in assay [1], in assay [2], in assay [3], in [4], in [5] and in assay [6]. For the same compound, the result in assay [7], in assay [8] and in assay [9] was inactive.

Regarding `O=c1[nH]c2ccc(S(=O)CCN3CCC(Cc4ccc(F)cc4)CC3)cc2o1` (stereo unspecified), the result in assay [1], in assay [2], in assay [3], in assay [5], in assay [6] and in [7] was inactive. Besides, the result in [9] was inactive. Besides, the AC50 in assay [4] was 173 µM (active); in assay [8] it was 100 µM (active).

Take `CCn1nc(Cc2ccccc2)cc1C1CCN(C[C@H]2C[C@H](N(C)[C@@H](C(=O)O)C(C)C)C[C@@H]2c2cccc(F)c2)CC1`: the outcome in assay [1], in assay [2], in [3], in assay [5], in assay [6] and in [8] was inactive. In addition, the call in assay [10] and in assay [9] was inactive. Moreover, the AC50 in [4] was 100 µM (active).

As to `CC1=CC(=O)CC(C)(C)C1`, the compound was called inactive in assay [1], in assay [2], in assay [3], in assay [4], in [5] and in assay [6]. Further, the call in assay [7], in [8] and in assay [9] was inactive.

For `CC(O)CN(CCN(CC(C)O)CC(C)O)CC(C)O` (stereo unspecified), the compound was called inactive in assay [1], in [2], in assay [3], in assay [4], in assay [5] and in [6]. Moreover, the compound was classed as inactive in assay [7], in assay [8] and in [9].

For `CC[C@H]1CC[C@H](NCc2cc3c(cc2OC)[C@H]2C[C@H]2C(=O)N3C)[C@H](c2ccccc2)N1`, the AC50 in [1] was 58.6 µM (active); in assay [2] it was 15.9 µM (active); in assay [7], 55.4 µM (active). Also, the compound was classed as inactive in assay [3], in assay [4], in assay [5], in assay [6], in assay [8] and in assay [9].

For the compound `Cn1cnc([N+](=O)[O-])c1Sc1ncnc2nc[nH]c12`, the compound was classed as inactive in assay [1], in assay [2], in assay [4], in [5], in assay [7] and in assay [8]. In assay [9], the result was inactive. For the same compound, the AC50 is 35.3 µM (active) in assay [3] and 28.1 µM (active) in [6].

Regarding `CCC(C)(C)C(=O)O[C@H]1C[C@@H](C)C=C2C=C[C@H](C)[C@H](CC[C@@H]3C[C@@H](O)CC(=O)O3)[C@H]21`, the call in assay [1], in assay [2], in assay [3], in [4], in assay [5] and in [6] was inactive. Further, the result in assay [7], in [8] and in assay [9] was inactive.

Turning to `CC(C)CCCCCCCOC(=O)CCCCC(=O)OCCCCCCCC(C)C`, the compound was called inactive in assay [1], in assay [2], in [3], in [4], in assay [6] and in assay [8]. Moreover, in assay [9], the outcome was inactive. The AC50 is 64.9 µM (active) in assay [5] and 18 µM (active) in assay [10].

As to `CCCCCCCCCCCCc1ccccc1`, the compound was classed as inactive in [1], in assay [2], in assay [3], in [4], in [5] and in assay [6]. Also, the result in assay [7], in [8] and in assay [9] was inactive.

In the case of `CC(=O)OCCC(C)C`, the call in assay [1], in [2], in assay [3], in assay [4], in assay [5] and in assay [6] was inactive. In addition, the compound was called inactive in [8], in assay [10] and in [9].

For the compound `Nc1ccc(Nc2ccccc2)cc1`, the compound was classed as inactive in [1], in [2], in assay [4], in [5], in assay [6] and in assay [7]. In addition, the call in assay [8] and in assay [9] was inactive. Moreover, the AC50 in assay [3] was 36.7 µM (active).

Consider `CC(=O)OC[C@H]1O[C@@](COC(C)=O)(O[C@H]2O[C@H](COC(C)=O)[C@@H](OC(C)=O)[C@H](OC(C)=O)[C@H]2OC(C)=O)[C@@H](OC(C)=O)[C@@H]1OC(C)=O`, for which the result in [1], in [2], in assay [3], in assay [4], in assay [6] and in assay [8] was inactive. Besides, the compound was classed as inactive in [10] and in [9]. In addition, the AC50 in assay [5] is 53 µM (active).

For the compound `COCCOCCOCCOC`, the compound was called inactive in assay [1], in [2], in assay [3], in assay [4], in [5] and in assay [6]. Besides, the result in [8], in assay [10] and in assay [9] was inactive.

As for `CCNc1ccccc1`, the call in [1], in assay [2], in assay [3], in assay [4], in [5] and in assay [6] was inactive. Moreover, the result in assay [8] and in [9] was inactive.

As to `CNCc1ccc(NC(=O)c2c[nH]c3c2C(=O)CCC3)cc1`, the outcome in assay [1], in [2], in assay [3], in assay [4], in assay [6] and in assay [8] was inactive. In assay [9], the compound was called inactive. Besides, in [5], the AC50 was 4.66 µM (active).

Turning to `COc1ccc(-n2nc(C(F)F)cc2-c2ccc(S(C)=O)cc2)cc1` (stereo unspecified), the result in assay [1], in assay [2], in assay [4], in assay [5], in [6] and in [8] was inactive. The outcome in assay [10] and in [9] was inactive. Further, the AC50 in [3] is 5.24 µM (active).

For `Cc1ccc(S(=O)(=O)O)cc1C`, the outcome in assay [1], in assay [2], in [3], in assay [4], in assay [5] and in assay [6] was inactive. Further, the compound was classed as inactive in assay [8], in assay [10] and in assay [9].
